An excerpt weighted towards active compounds, which were near 3.1% of everything screened.
ALOX15B inhib – qHTS Assay for Inhibitors of 15-hLO-2 (15-human lipoxygenase 2) | Polyunsaturated fatty acid lipoxygenase ALOX15B (Homo sapiens), O15296 | purified 15hLO-2, xylenol orange hydroperoxide absorbance | Potency, µM (titrated, usually from 57.1 µM), most hits filed as inhibitors | 110,000 compounds, 0.56% hits; also: nearly all actives have a fitted effect of over 60% in size
Target sequence (O15296 whole entry, looked up): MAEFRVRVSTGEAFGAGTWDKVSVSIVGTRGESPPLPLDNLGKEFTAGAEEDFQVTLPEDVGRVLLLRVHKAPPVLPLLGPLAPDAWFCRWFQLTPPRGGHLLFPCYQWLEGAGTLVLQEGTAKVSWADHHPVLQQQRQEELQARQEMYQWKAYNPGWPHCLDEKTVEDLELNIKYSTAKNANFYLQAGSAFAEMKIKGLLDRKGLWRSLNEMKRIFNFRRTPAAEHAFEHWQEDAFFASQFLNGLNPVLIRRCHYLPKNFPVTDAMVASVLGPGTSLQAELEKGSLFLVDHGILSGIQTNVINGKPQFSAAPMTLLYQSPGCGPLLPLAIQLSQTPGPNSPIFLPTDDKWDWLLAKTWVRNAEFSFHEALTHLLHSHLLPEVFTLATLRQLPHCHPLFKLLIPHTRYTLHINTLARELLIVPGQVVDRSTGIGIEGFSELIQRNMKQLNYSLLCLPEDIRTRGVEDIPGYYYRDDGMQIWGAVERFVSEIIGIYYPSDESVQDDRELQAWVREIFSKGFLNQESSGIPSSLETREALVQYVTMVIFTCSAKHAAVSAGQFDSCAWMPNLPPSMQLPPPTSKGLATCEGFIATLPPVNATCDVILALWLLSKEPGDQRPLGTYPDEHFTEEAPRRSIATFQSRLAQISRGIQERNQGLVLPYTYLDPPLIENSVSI
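Read-out: hydroperoxide product oxidises ferrous iron, measured as xylenol orange complex via the 573-to-405 nm absorbance ratio after 30 min. Reaction: 50 nM enzyme, 15 min compound preincubation, 45 uM arachidonic acid, 90 min RT, Hepes pH 7.5 with Triton X-100.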
ALOX12 inhib – qHTS Assay for Inhibitors of 12-hLO (12-human lipoxygenase); Polyunsaturated fatty acid lipoxygenase ALOX12 (Homo sapiens), P18054; purified 12-hLO, xylenol orange hydroperoxide absorbance; Potency, µM (highest dose often 57.1 µM), hits mostly inhibitors; 150,000 compounds, 0.12% hits; AID 1452, 2008; also: nearly all actives have a fitted effect of over 55% in size
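Xylenol orange chromogenic assay: hydroperoxide from 12hLO oxidises Fe(II), giving red-shifted Fe(III)-XO absorbance. Conditions: 150 nM enzyme, 40 uM arachidonic acid, 25 mM Hepes pH 7.0, 0.01% Triton X-100, 30 min, room temperature.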
PNC inhibitor – High Content Assay for Compounds that inhibit the Assembly of the Perinucleolar Compartment; PC3M PTB-GFP, PNC prevalence imaging, 16 h; hits give low values; activity change (PNC), negative = inhibition, % at 10 µM; 140,000 compounds, 3.1% hits;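 active = readout at or below -70, meaning at least 70% loss of cells showing the perinucleolar compartment, a nuclear body marking cancer cells; inconclusive = readout between -30 and a set limit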
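Compounds are pinned in duplicate onto adhered PC3M cells stably expressing GFP-tagged PTB and incubated 16 h at 37 C. Cells are then fixed, nuclei stained with Hoechst, and PNC-positive cells counted.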
A number is an active result; 0 = inactive; ? = inconclusive; - = no result given; [ ] = remark or other dose. Unless noted, calls follow the shape of the dose curve; as a rule, active = well fitted curve in the direction sought with a large enough effect; inconclusive = small, poorly fitted or top-dose-only effect, or another doubt; inactive = no such curve, though single readings can be large; an effect the other way counts as inactive or inconclusive.

SMILES | ALOX15B inhib | ALOX12 inhib | PNC inhibitor
CCOC(=O)c1c(C)cc(O)c(C=O)c1O | 0 | 0 | -
O=c1c2ccccc2c(-c2ccc(Cl)cc2)nn1-c1ccccc1 | 0 | 0 | 0
C[C@]12CCC3c4ccc(O)cc4CCC3C1CCC2OC(=O)CCC1CCCC1 (some centres undefined) | 0 | 0 | -
Cc1nc(SCC(=O)OCc2ccccc2)c2c(=O)n(C)c(=O)n(C)c2n1 | 0 | 0 | 0
CCCC(=O)NC(=S)Nc1ccc(NC(=O)C(C)C)c(OC)c1 | - | 0 | 0
Cc1c2cnccc2c(C)c2c1c1ccccc1n2CCOC(=O)c1ccccc1 | 0[11.4 µM] | 0[11.4 µM] | -
Cn1c(CN2CCCCC2)nc2cc(NS(=O)(=O)c3ccc(Cl)cc3)ccc21 | 0 | 0 | 0
CCOc1cccc(CNc2ccc(O)cc2)c1OCc1ccc(Cl)cc1Cl | 1.6µM | ? | 0
CCN(CC)c1nc2n(c(=S)n1)CCS2 | 0 | 0 | -88
Cc1[nH]c2ccccc2c1C1C(c2ccccc2)=NN=C(C(C)C)N1O (centres undefined) | - | 0 | -103
COc1cc(NC(=S)NCc2cccnc2)cc(OC)c1 | - | 0 | -92
COc1ccc(/C(O)=C2\C(=O)C(=O)N(c3cc(C)on3)C2c2cccc(OC)c2OC)cc1C (centres undefined) | 0 | 0 | 0
N[C@H](CCC(=O)NCC(=O)O)C(=O)O | 0 | 0 | -
CS(=O)(=O)N(CC(=O)N1CCCCCC1)Cc1ccc(Cl)cc1 | 0 | 0 | -107
O=C(NCc1cccs1)O[C@H]1C[C@H]2CC[C@@H]1C2 | 0[11.4 µM] | 0[11.4 µM] | -
COc1cccc(C2(c3cccc(OC)c3)CC2C(=O)Nc2ccc(F)cc2)c1 (centres undefined) | - | 0 | 0
COc1ccccc1CNC(=O)c1cccc(-c2ccccc2OC)n1 | 0[0.0915 µM] | 0[0.00818 µM] | -
O=C(O)c1ccc2c(=O)n3c(nc2c1)/C(=C/c1ccccc1C(F)(F)F)CCCC3 | - | 0 | 0
Cc1cc(N2CCN(C(=O)c3ccco3)CC2)n2ncnc2n1 | - | 0 | 0
O=C(O)c1sccc1S(=O)(=O)Nc1ccc(Cl)cc1 | 0 | 0 | -
CCCCC/C=C\C/C=C\C/C=C\C/C=C\CCCCCC(=O)NC(C)C(=O)O (centres undefined) | - | 0 | -
O=S(=O)(c1ccc2ccccc2c1)N1CCCCC1 | 0 | 0 | ?
C[C@@H]1CNCCN1S(=O)(=O)c1cccc2cnccc12 | 0 | 0 | -
CCOC(=O)C1=C(Cc2ccc(Cl)cc2)C(=O)c2ccccc2C1=O | 10µM | ? | 0
CC(C)(C)C(=O)Cn1c(=N)n(Cc2ccccc2Cl)c2ccccc21 | 0 | 0 | 0
SMILES | ALOX15B inhib | ALOX12 inhib | PNC inhibitor
Nc1nonc1C(=O)NCCNS(=O)(=O)c1ccc(Br)cc1 | 0 | 0 | -90
Cc1nc2scc(-c3cccs3)c2c(=O)n1CC(=O)O | 0 | 0 | -80
COc1ccc(N2CC(C(=O)Nc3ccc(N4CCOCC4)cc3)CC2=O)cc1 (centres undefined) | 0 | 0 | -113
O=C1NN(c2ccccc2)C(=O)/C1=C\c1cccc(OC(=O)c2cccs2)c1 | 16µM | ? | 0
C#CCn1c(=NC(=O)c2ccc(S(=O)(=O)N3CCc4ccccc4C3)cc2)sc2cc(S(N)(=O)=O)ccc21 | - | 0 | -134
CC(C)Cc1nc2oc3c(NCc4cccnc4)ncnc3c2c2c1CCC2 | 0 | 0 | ?
C[C@@H]1NC(=O)c2cc([N+](=O)[O-])cc(I)c2NCC[C@@H](C(N)=O)NC(=O)[C@H](CC(N)=O)NC1=O | - | 0 | -103
Cc1ccc(/C=N/NC(=O)c2ccc(Br)o2)s1 | - | 0 | -98
O=C(O)CNC(=O)C1COc2ccccc2O1 (centres undefined) | 0 | 0 | 0
Cc1ccccc1NC(=O)CC1SCCNC1=O (centres undefined) | 0 | 0 | -92
C[C@@H](C(=O)NCc1nc2ccccc2[nH]1)[C@@H]1C[C@@]1(C)[C@@H](NC(=O)OCc1ccccc1)c1ccccc1 | 0 | 0 | -
CCCCC/C=C\C[C@@H]1O[C@H]1/C=C/C(O)C/C=C\CCCC(=O)O (some centres undefined) | - | 0 | -
CCOc1cccc(-c2nnc(SCC(=O)Nc3ccc(OC)c(OC)c3)n2N)c1 | 0 | 0 | -108
CC1(C)CC[C@]2(C(=O)O)C(O)C[C@@]3(C)C(=CCC4[C@@]5(C)CCC(O)C(C)(C)C5CC[C@@]43C)C2C1 (some centres undefined) | 0 | 0 | -

Bioassay records from PubChem BioAssay.
